Source: PubChem BioAssay (Tox21)
Active and inactive are the calls of the source. Unless noted, the call rests on the fitted dose curve; in most records, active means well fitted curve in the direction sought with a large enough effect in the repeat runs; inconclusive means weak or mixed curves; inactive means no such curve, though single readings can be large; an effect the other way counts as inactive or inconclusive.

What was measured:
[1] = qHTS assay for identifying genotoxic compounds that show differential cytotoxicity against isogenic chicken DT40 cell lines with known DNA damage response pathways - wild type cell line (AID 743012); further: nearly all actives have a fitted effect of over 60% in size; further: potency means the concentration at half of the fitted maximal effect
In short: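 First, wild type DT40 cells were plated at 300 per well and equilibrated about 0.5 h at 37 C/5% CO2. Next, compounds in DMSO were added and exposure lasted 40 h. Finally, CellTiter-Glo was added for 30 min at room temperature and luminescence recorded.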

[2] = qHTS assay for identifying genotoxic compounds that show differential cytotoxicity against isogenic chicken DT40 cell lines with known DNA damage response pathways - Rev3 mutant cell line (AID 743014); further: potency means the concentration at half of the fitted maximal effect; nearly all actives have a fitted effect of over 55% in size
[3] = qHTS assay for identifying genotoxic compounds that show differential cytotoxicity against isogenic chicken DT40 cell lines with known DNA damage response pathways - Rad54/Ku70 mutant cell line (AID 743015); further: potency means the concentration at half of the fitted maximal effect; nearly all actives have a fitted effect of over 60% in size
[4] = qHTS assay to identify small molecule antagonists of the androgen receptor (AR) signaling pathway - cell viability counter screen (AID 743033; further: nearly all actives have a fitted effect of over 45% in size; further: potency means the concentration at half of the fitted maximal effect)
[5] = target: Androgen receptor (Homo sapiens) (UniProt P10275); test: qHTS assay to identify small molecule agonists of the androgen receptor (AR) signaling pathway using the MDA cell line (AID 743040; further: nearly all actives have a fitted effect of over 20% in size)
In short: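 After a 5 h incubation at 37C and 0% CO2, MDA-kb2 reporter cells were dosed with compounds in DMSO and kept 16 h under the same conditions. Luciferase activity was then read as luminescence with ONE-Glo.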

[6] = qHTS assay to identify small molecule antagonists of the thyroid receptor (TR) signaling pathway - cell viability counter screen (AID 743064); further: nearly all actives have a fitted effect of over 50% in size; further: potency means the concentration at half of the fitted maximal effect
In short: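 Counter screen for cytotoxicity: compound plus T3 (1 nM final) on GH3.TRE-Luc cells, 23.5 h at 37 °C, then fluorescence viability readout with CellTiter-Fluor.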

[7] = target: Estrogen receptor (Homo sapiens) (UniProt P03372); test: qHTS assay to identify small molecule agonists of the estrogen receptor alpha (ER-alpha) signaling pathway (AID 743075; calls by dose curve)
[8] = target: Estrogen receptor (Homo sapiens) (UniProt P03372); test: qHTS assay to identify small molecule agonists of the estrogen receptor alpha (ER-alpha) signaling pathway using the BG1 cell line (AID 743079); conditions: BG1Luc4E2 cells, ERE-luciferase agonist, 22 h; activation: at 70.3 µM (top of the series); further: nearly all actives have a fitted effect of over 20% in size
[9] = qHTS assay to identify small molecule antagonists of the estrogen receptor alpha (ER-alpha) signaling pathway using the BG1 cell line - cell viability counter screen (AID 743081);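 further: compound given together with 17beta-estradiol as the ER stimulus; nearly all actives have a fitted effect of over 45% in size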; further: potency means the concentration at half of the fitted maximal effect
[10] = target: Aromatase (Homo sapiens) (UniProt P11511); test: qHTS assay to identify aromatase inhibitors (AID 743083); further: nearly all actives have a fitted effect of over 55% in size; further: potency means the concentration at half of the fitted maximal effect
[11] = qHTS assay to identify small molecule antagonists of the thyroid receptor (TR) signaling pathway (AID 743065); further: nearly all actives have a fitted effect of over 55% in size; further: potency means the concentration at half of the fitted maximal effect
In short: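 Antagonism measured as loss of luciferase signal in GH3 cells stably carrying a TRE-luciferase reporter, co-treated with compound and T3 (1 nM final) for 23.5 h at 37 C. Viability was read in the same well by CellTiter-Fluor.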

[12] = target: Estrogen receptor (Homo sapiens) (UniProt P03372); test: qHTS assay to identify small molecule antagonists of the estrogen receptor alpha (ER-alpha) signaling pathway (AID 743069; active means well fitted curve in the direction sought with a large enough effect in the signal ratio in the repeat runs, not every such curve was filed as active; inconclusive means weak or mixed curves, or effect the other way; inactive means no such curve, though single readings can be large or run the other way; the % refers to the signal ratio; further: potency means the concentration at half of the fitted maximal effect)
In short: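 Compound effects are measured against 17beta-estradiol stimulation in HEK293 cells with a UAS-controlled beta-lactamase reporter for ER-alpha. Exposure lasts 18 hr at 37C; LiveBLAzer B/G FRET substrate follows for 2 hr at room temperature.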

[13] = qHTS assay to identify small molecule antagonists of the estrogen receptor alpha (ER-alpha) signaling pathway using the BG1 cell line (AID 743080; calls by dose curve;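 further: BG1 cells stimulated with 17beta-estradiol alongside compound; nearly all actives have a fitted effect of over 25% in size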; further: potency means the concentration at half of the fitted maximal effect); conditions: BG1Luc4E2 ERE-luciferase antagonist mode, luminescence; activity change, negative = inhibition: at 70.3 µM (top of the series)
In short: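 BG1-Luc-4E2 cells (endogenous full-length ER-alpha, 4xERE luciferase) hormone-starved 5 days in charcoal-stripped FBS, plated 4,000/well for 24 h, then compound plus 17beta-estradiol for 21.5 h at 37 C; ONE-Glo luminescence read.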

[14] = qHTS assay to identify small molecule antagonists of the androgen receptor (AR) signaling pathway using the MDA cell line - cell viability counter screen (AID 743041; further: nearly all actives have a fitted effect of over 45% in size; further: potency means the concentration at half of the fitted maximal effect)
In short: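 R1881-driven MDA-kb2 AR-luc cells, 3,000/well, were dosed with library compounds for 16 h; cell health came from CellTiter-Fluor fluorescence in the reporter wells.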

[15] = target: Androgen receptor (Homo sapiens) (UniProt P10275); test: qHTS assay to identify small molecule antagonists of the androgen receptor (AR) signaling pathway using the MDA cell line (AID 743042; further: potency means the concentration at half of the fitted maximal effect; nearly all actives have a fitted effect of over 55% in size)
In short: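 Antagonist mode: compounds plus R1881 agonist added to MDA-kb2 AR-luc cells, incubated 16 h at 37C. Luciferase reporter luminescence quantified, with multiplexed CellTiter-Fluor readout for cell viability.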

[16] = test system: thyroid hormone receptor (rat, GH3 cells); test: qHTS assay to identify small molecule agonists of the thyroid receptor (TR) signaling pathway (AID 743066; calls by dose curve)
[17] = target: Androgen receptor (Homo sapiens) (UniProt P10275); test: qHTS assay to identify small molecule antagonists of the androgen receptor (AR) signaling pathway (AID 743035; active means well fitted inhibition curve with a large enough effect in the signal ratio in the repeat runs, not every such curve was filed as active; inconclusive means weak or mixed curves, or effect the other way; inactive means no such curve, though single readings can be large or run the other way; the % refers to the signal ratio)
In short: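 Beta-lactamase FRET read (2 h RT incubation with LiveBLAzer B/G) following 16 h of compound plus R1881 treatment of AR-UAS-bla HEK293 cells, which had been pre-incubated 4 h at 37C.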

[18] = target: Androgen receptor (Homo sapiens) (UniProt P10275); test: qHTS assay to identify small molecule agonists of the androgen receptor (AR) signaling pathway (AID 743036; active means well fitted activation curve with a large enough effect in the signal ratio in the repeat runs, with a control signal flat, not every such curve was filed as active; inconclusive means weak or mixed curves, or effect the other way; inactive means no such curve, though single readings can be large or run the other way; the % refers to the signal ratio)
In short: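 In this Tox21 qHTS, 2,000 HEK293 AR-bla cells per well were incubated with compounds for 16 h at 37C and 5% CO2. Fluorescence intensity was recorded 2 h after adding LiveBLAzer B/G FRET substrate at room temperature.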

[19] = qHTS assay to identify small molecule antagonists of the estrogen receptor alpha (ER-alpha) signaling pathway - cell viability counter screen (AID 743074; calls by dose curve;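 further: HEK293 cells carrying ER-alpha-UAS-bla reporter stimulated with 17beta-estradiol; nearly all actives have a fitted effect of over 45% in size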)

Measured: Potency

Sequence of Androgen receptor (Homo sapiens) (P10275 whole entry, looked up): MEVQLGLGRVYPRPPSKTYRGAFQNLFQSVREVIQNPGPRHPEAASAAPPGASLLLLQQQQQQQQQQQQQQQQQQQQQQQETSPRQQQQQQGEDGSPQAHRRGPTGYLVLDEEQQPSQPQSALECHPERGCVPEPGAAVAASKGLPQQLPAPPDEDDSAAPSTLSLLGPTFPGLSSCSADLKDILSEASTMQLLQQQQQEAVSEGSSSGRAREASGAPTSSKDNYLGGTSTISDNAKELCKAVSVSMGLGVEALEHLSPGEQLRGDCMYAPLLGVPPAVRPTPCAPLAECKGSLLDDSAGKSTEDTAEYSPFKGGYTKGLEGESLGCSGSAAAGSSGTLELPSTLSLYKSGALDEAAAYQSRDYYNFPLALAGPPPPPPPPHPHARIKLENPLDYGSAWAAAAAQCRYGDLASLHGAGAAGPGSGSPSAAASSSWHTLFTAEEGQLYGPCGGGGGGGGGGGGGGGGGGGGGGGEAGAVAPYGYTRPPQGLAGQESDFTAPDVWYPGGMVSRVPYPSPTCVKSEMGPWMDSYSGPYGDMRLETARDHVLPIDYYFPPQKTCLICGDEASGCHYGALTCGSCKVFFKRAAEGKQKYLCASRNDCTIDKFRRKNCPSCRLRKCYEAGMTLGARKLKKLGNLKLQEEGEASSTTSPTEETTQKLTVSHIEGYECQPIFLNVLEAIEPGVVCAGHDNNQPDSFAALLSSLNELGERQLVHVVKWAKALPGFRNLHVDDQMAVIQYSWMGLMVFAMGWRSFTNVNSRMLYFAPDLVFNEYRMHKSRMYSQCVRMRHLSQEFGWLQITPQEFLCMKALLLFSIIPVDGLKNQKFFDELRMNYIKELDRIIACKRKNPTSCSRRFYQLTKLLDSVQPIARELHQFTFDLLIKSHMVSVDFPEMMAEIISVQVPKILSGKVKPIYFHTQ
Sequence of Aromatase (Homo sapiens) (P11511 whole entry, looked up): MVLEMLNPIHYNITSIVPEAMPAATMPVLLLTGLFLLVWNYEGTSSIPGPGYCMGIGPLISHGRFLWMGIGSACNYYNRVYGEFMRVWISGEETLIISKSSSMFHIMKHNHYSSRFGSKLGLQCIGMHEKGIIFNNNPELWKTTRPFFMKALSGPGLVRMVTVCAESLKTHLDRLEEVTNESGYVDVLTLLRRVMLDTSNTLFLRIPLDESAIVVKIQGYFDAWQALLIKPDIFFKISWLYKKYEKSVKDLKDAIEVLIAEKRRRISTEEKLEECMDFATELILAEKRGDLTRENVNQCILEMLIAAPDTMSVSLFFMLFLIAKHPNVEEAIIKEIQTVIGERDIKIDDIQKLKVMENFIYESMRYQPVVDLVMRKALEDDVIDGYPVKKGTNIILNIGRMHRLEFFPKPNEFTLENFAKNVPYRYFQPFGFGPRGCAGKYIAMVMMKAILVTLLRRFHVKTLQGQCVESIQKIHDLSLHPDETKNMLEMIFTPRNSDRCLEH
Sequence of Estrogen receptor (Homo sapiens) (P03372 whole entry, looked up): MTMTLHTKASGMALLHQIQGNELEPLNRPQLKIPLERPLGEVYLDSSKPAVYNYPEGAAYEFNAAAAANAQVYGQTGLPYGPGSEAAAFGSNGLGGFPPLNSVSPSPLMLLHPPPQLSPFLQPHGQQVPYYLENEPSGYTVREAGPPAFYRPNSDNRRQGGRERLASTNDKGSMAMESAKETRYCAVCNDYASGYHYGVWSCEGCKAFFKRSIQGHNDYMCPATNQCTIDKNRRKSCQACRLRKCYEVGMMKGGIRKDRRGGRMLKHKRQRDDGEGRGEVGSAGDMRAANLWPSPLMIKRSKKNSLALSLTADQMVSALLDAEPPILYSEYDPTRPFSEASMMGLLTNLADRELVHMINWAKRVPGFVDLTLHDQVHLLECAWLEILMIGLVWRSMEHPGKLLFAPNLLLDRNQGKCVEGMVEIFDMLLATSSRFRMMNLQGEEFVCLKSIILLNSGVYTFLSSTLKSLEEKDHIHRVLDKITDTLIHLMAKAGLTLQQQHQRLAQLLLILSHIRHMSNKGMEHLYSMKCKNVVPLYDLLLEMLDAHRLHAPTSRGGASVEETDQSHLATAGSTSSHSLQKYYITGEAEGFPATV

N#CSCSc1nc2ccccc2s1
inactive: [5] | [7] | [8] | [9]
active: [1] 0.864 µM | [2] 0.969 µM | [3] 0.969 µM | [4] 13.8 µM | [6] 1.54 µM | [10] 15.4 µM

CCN(CC)CCOc1ccc(C(O)(Cc2ccc(Cl)cc2)c2ccc(C)cc2)cc1 (configuration not stated)
inactive: [7] | [13] | [9]
active: [1] 2.11 µM | [2] 2.11 µM | [3] 2.98 µM | [4] 16.9 µM | [6] 7.5 µM | [11] 7.5 µM | [12] 23.9 µM [inconclusive] | [10] 29.8 µM

CCN(CC)c1ccc(N)cc1
active: [1] 5.6 µM | [2] 4.45 µM | [3] 4.45 µM | [4] 15.9 µM | [14] 22.3 µM | [9] 70.5 µM | [10] 28.1 µM

CCC(C)c1cc([N+](=O)[O-])cc([N+](=O)[O-])c1OC(=O)OC(C)C (configuration not stated)
active: [1] 30.6 µM | [2] 48.6 µM | [3] 30.6 µM | [14] 54.5 µM | [15] 27.3 µM | [6] 48.6 µM | [10] 61.1 µM
inactive: [5] | [16]

Clc1ccc(C(Cn2ccnc2)OCc2ccsc2Cl)c(Cl)c1 (configuration not stated)
inactive: [14] | [13] | [9]
active: [1] 7.5 µM | [2] 11.9 µM | [3] 13.3 µM | [4] 26.8 µM | [6] 13.3 µM | [10] 5.31 µM

COc1ccc2sc(C(=O)Nc3nnn[nH]3)c(OC(C)C)c2c1
inactive: [7] | [9]
active: [1] 30.5 µM | [2] 27.2 µM | [3] 17.2 µM | [4] 24.5 µM | [6] 7.66 µM | [11] 6.09 µM | [13] 54.3 µM

CC(C)(C)C1=CC(=O)C=C(C(C)(C)C)C1=O
inactive: [1] | [4] | [14] | [6] | [16] | [12] | [7] | [8] | [13] | [9]
active: [10] 34.4 µM

Cc1c(C(=O)O)cccc1[N+](=O)[O-]
active: [1] 62.1 µM
inactive: [17] | [18] | [5] | [14] | [6] | [11] | [16] | [19] | [9] | [10]
